# Several values for one entry are separate records, joined by “and”; a condition that tells them apart may be missing. Equal values may be shown once. Activity calls are given as the source filed them.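 The calls were made as follows, unless noted: active = thallium flux through the channel raised or lowered by more than 3 SD from vehicle-only wells, actives on both sides; inactive = the rest.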
# Columns and labels:
# [1] = P. berghei load reduction in hepatocytes – cell-based, HepG2, luciferase luminescence, HepG2 viability, primary screen (AID 624349; in the data active = parasite load remaining mostly below about 12%, no sharp cut-off; inactive = mostly above about 10%;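 also: 100% = mean of DMSO negative control wells on the same plate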); settings: P. berghei liver stage in HepG2, luciferase luminescence, concentration not given here; parasite load remaining: stronger effect = lower value; viability: measured here: HepG2 viability without parasites
# [2] = signal quenchers or enhancers, Cy5 substrate/SSB – biochemical, NIH Clinical Collection, E. coli SSB, artefact control for HCV NS3 helicase inhibitor project (AID 743268; call rule not given here); settings: Cy5-oligo bound E. coli SSB, fluorescence interference
# [3] = system: Hepatitis C virus NS3 helicase; assay: blockers of NS3h binding to DNA – biochemical, fluorescence polarization, NIH Clinical Collection, primary screen (AID 743270; call rule not given here); settings: NS3 helicase binding to Cy5-dT15 DNA, stronger effect = higher value, concentration not given here
# [4] = molecular target: Single-stranded DNA-binding protein (Escherichia coli (strain K12)) (UniProt P0AGE0); assay: SSB-ssDNA binding inhibitors – biochemical, fluorescence polarization, NIH Clinical Collection, counter-screen for HCV NS3 helicase inhibitor project (AID 743271; in the data active = inhibition above about 28%); settings: E. coli SSB-DNA binding, stronger effect = higher value, concentration not given here
# [5] = compounds distorting NS3 helicase fluorescence signal – biochemical, NIH Clinical Collection, artefact control for HCV NS3 helicase inhibitor project (AID 743272; call rule not given here;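 also: HCV NS3 helicase with a Cy5 labelled single stranded DNA probe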); settings: fluorescence interference counterscreen, HCV NS3 helicase assay; stronger effect = lower value
# [6] = modulation of C. elegans fzo-1 (AID 1259413; call rule not given here;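 also: fzo-1 mutant C. elegans worms in liquid wells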); settings: C. elegans fzo-1 modulator screen, mean read-out; stronger effect = higher value
# [7] = viability loss with induced miR-34 in A549 – imaging, A549 dox-inducible miR-34, nuclei and caspase counts, primary screen (AID 1347080;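 active = compounds whose cell count with miR-34 switched on is under 0.7 times the count with it off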); settings: A549 miR-34 inducible, Hoechst nuclei count, 48 h
# [8] = MELAS cybrid and Rieske KO viability enhancers – cell-based, MELAS cybrids, Rieske KO mouse fibroblasts, CellTiter-Glo, primary screen (AID 1508586;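 active = mean z-score across replicates of 1.96 or higher in either the MELAS or the Rieske mutant cell line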;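 also: z relative to plate mean and SD of compound and empty wells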); settings: low glucose
# [9] = galactose survival enhancers in mitochondrial complex I cybrids – cell-based, galactose medium, ATP luminescence, primary screen (AID 1645843;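 active = z-score of at least 1.8 in each of two replicates, scored against plate mean and spread of sample wells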;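 also: positive z means more ATP and so rescue of galactose-driven cybrid death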); settings: complex I mutant cybrid cells, 72 h, stronger effect = higher value
# F380Y = assay: BK channel mutant inhibitors and activators – cell-based, U2OS BacMam, thallium flux, beta subunits, selectivity assay, profiling panel (AID 1259406); settings: U2OS BacMam BK variants, at 30 µM;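 also: initial slope of Thallos dye fluorescence rise after thallium is added; log ratio against the mean of 0.3% DMSO vehicle wells on the same plate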
# F380Y/beta1 = assay: as above; settings: U2OS BacMam BK variants, at 30 µM
# F380Y/beta2Delta = assay: as above; settings: U2OS BacMam BK variants, at 30 µM
# F380Y/beta4 = assay: as above; settings: U2OS BacMam BK variants, at 30 µM
# [10] = molecular target: Calcium-activated potassium channel subunit alpha-1 (Homo sapiens) + Leucine-rich repeat-containing protein 26 (Homo sapiens) (UniProt Q12791+Q2I0M4); assay: as above; settings: U2OS BacMam BK variants, F380Y/Slo1WT/gamma1, at 30 µM
# R275C = assay: as above; settings: U2OS BacMam BK variants, at 30 µM
# R275C/beta1 = assay: as above; settings: U2OS BacMam BK variants, at 30 µM
# R275C/beta2Delta = assay: as above; settings: U2OS BacMam BK variants, at 30 µM
# R275C/beta4 = assay: as above; settings: U2OS BacMam BK variants, at 30 µM
# R275C/Slo1WT/beta2 = assay: as above; settings: U2OS BacMam BK variants, at 30 µM
# [11] = system: Neuropilin-2 / VEGF-C interaction (human); assay: small molecules blocking Neuropilin-2/VEGF-C interaction – biochemical, microplate binding format, z-score (AID 743281; call rule not given here); settings: microplate NRP2/VEGF-C binding assay; stronger effect = lower value
# [12] = stronger effect = lower value, cell number ratio, induced over uninduced
# [13] = measured here: relative caspase fold change +Dox/-Dox
# [14] = measured here: total cells with miR-34 induction, stronger effect = lower value
# [15] = measured here: total cells without miR-34 induction
# [16] = MELAS cybrid survival, CellTiter-Glo 48 h, stronger effect = higher value
# [17] = Rieske KO mouse fibroblast survival, CellTiter-Glo 72 h
# Sequence of Calcium-activated potassium channel subunit alpha-1 (Homo sapiens) + Leucine-rich repeat-containing protein 26 (Homo sapiens) (Q2I0M4 whole entry, looked up, one chain of several): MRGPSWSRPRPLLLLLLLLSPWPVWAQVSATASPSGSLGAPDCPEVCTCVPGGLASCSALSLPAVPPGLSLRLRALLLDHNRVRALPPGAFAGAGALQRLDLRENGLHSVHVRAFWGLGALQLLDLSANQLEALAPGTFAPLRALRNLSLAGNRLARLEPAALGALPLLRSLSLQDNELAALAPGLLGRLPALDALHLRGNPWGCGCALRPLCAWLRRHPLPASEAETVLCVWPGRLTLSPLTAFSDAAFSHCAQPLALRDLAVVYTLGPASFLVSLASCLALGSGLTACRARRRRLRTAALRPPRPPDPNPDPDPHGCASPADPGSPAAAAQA
smiles,measurement,setting,value
COc1cc(C)c(/C=C/C(C)=C/C=C/C(C)=C/C(=O)O)c(C)c1C,parasite load remaining,[1],45.7% (inactive)
same,viability,[1],100%
same,fluorescence ratio,[2],1.04 (inactive)
same,inhibition,[3],4.09% (inactive)
same,inhibition,[4],4.1% (inactive)
same,fluorescence ratio,[5],1 (inactive)
same,mean signal,[6],260 (inactive)
same,fold change,[7]; [12],0.995 (inactive)
same,fold change,[7]; [13],2.52
same,cell count,[7]; [14],10300
same,cell count,[7]; [15],10300
same,z-score,[8]; [16],0.713 (inactive)
same,z-score,[8]; [17],1.44
same,z-score,[9],-0.775 (inactive)
same,log fold change Tl+ flux,F380Y,-0.0381 (inactive)
same,log fold change Tl+ flux,F380Y/beta1,0.176 (active)
same,log fold change Tl+ flux,F380Y/beta2Delta,0.35 (active)
same,log fold change Tl+ flux,F380Y/beta4,0.0442 (inactive)
same,log fold change Tl+ flux,[10],0.229 (active)
same,log fold change Tl+ flux,R275C,-0.0134 (inactive)
same,log fold change Tl+ flux,R275C/beta1,0.389 (active)
same,log fold change Tl+ flux,R275C/beta2Delta,0.261 (active)
same,log fold change Tl+ flux,R275C/beta4,0.228 (active)
same,log fold change Tl+ flux,R275C/Slo1WT/beta2,-0.0131 (inactive)
CC1(C)SC2C(NC(=O)Cc3ccccc3)C(=O)N2C1C(=O)O (centres undefined),parasite load remaining,[1],67.7% (inactive)
same,viability,[1],89.4%
same,fluorescence ratio,[2],1.02 (inactive)
same,inhibition,[3],-1.36% (inactive)
same,inhibition,[4],1.05% (inactive)
same,fluorescence ratio,[5],1 (inactive)
same,mean signal,[6],247 (inactive)
same,fold change,[7]; [12],0.988 (inactive)
same,fold change,[7]; [13],2.34
same,cell count,[7]; [14],10600
same,cell count,[7]; [15],10700
same,z-score,[9],-0.1 (inactive)
same,log fold change Tl+ flux,F380Y,-0.0498 (inactive)
same,log fold change Tl+ flux,F380Y/beta1,-0.0346 (inactive)
same,log fold change Tl+ flux,F380Y/beta2Delta,-0.00781 (inactive)
same,log fold change Tl+ flux,F380Y/beta4,0.000902 (inactive)
same,log fold change Tl+ flux,[10],0.0267 (inactive)
same,log fold change Tl+ flux,R275C,0.0404 (inactive)
same,log fold change Tl+ flux,R275C/beta1,-0.00964 (inactive)
same,log fold change Tl+ flux,R275C/beta2Delta,0.00389 (inactive)
same,log fold change Tl+ flux,R275C/beta4,-0.0356 (inactive)
same,log fold change Tl+ flux,R275C/Slo1WT/beta2,-0.096 (inactive)
COc1cc(C[C@@H](CO)[C@H](CO)Cc2ccc(O)c(OC)c2)ccc1O,parasite load remaining,[1],74.6% (inactive)
same,viability,[1],77.7%
same,fluorescence ratio,[2],0.93 (inactive)
same,inhibition,[3],-1.09% (inactive)
same,inhibition,[4],3.54% (inactive)
same,fluorescence ratio,[5],0.88 (inactive)
same,z-score,[11],0.125 (inactive)
same,mean signal,[6],248 (inactive)
same,log fold change Tl+ flux,F380Y,0.00354 (inactive)
same,log fold change Tl+ flux,F380Y/beta1,0.0295 (inactive)
same,log fold change Tl+ flux,F380Y/beta2Delta,0.0145 (inactive)
same,log fold change Tl+ flux,F380Y/beta4,0.00227 (inactive)
same,log fold change Tl+ flux,[10],0.0262 (inactive)
same,log fold change Tl+ flux,R275C,-0.00612 (inactive)
same,log fold change Tl+ flux,R275C/beta1,-0.00624 (inactive)
same,log fold change Tl+ flux,R275C/beta2Delta,-0.0204 (inactive)
same,log fold change Tl+ flux,R275C/beta4,-0.0506 (inactive)
same,log fold change Tl+ flux,R275C/Slo1WT/beta2,0.0317 (inactive)
O=C1c2c(O)cc(O)cc2O[C@H](c2ccc(O)c(O)c2)[C@H]1O,parasite load remaining,[1],112% (inactive)
same,viability,[1],91%
same,fluorescence ratio,[2],0.99 (inactive)
same,inhibition,[3],1.19% (inactive)
same,inhibition,[4],-1.64% (inactive)
same,fluorescence ratio,[5],0.99 (inactive)
same,z-score,[11],-0.839 (inactive)
same,mean signal,[6],241 (inactive)
same,log fold change Tl+ flux,F380Y,0.0483 (inactive)
same,log fold change Tl+ flux,F380Y/beta1,-0.0233 (inactive)
same,log fold change Tl+ flux,F380Y/beta2Delta,0.00163 (inactive)
same,log fold change Tl+ flux,F380Y/beta4,0.00589 (inactive)
same,log fold change Tl+ flux,[10],0.0266 (inactive)
same,log fold change Tl+ flux,R275C,-0.0716 (inactive)
same,log fold change Tl+ flux,R275C/beta1,-0.00477 (inactive)
same,log fold change Tl+ flux,R275C/beta2Delta,0.0423 (inactive)
same,log fold change Tl+ flux,R275C/beta4,0.0387 (inactive)
same,log fold change Tl+ flux,R275C/Slo1WT/beta2,-0.0121 (inactive)
COc1ccnc(CS(=O)c2nc3cc(OC(F)F)ccc3[nH]2)c1OC (centres undefined),parasite load remaining,[1],94.6% (inactive)
same,viability,[1],75.5%
same,fluorescence ratio,[2],1.07 (inactive)
same,inhibition,[3],-2.77% (inactive)
same,inhibition,[4],1.44% (inactive)
same,fluorescence ratio,[5],1.05 (inactive)
same,z-score,[11],0.437 (inactive)
same,mean signal,[6],243 (inactive)
same,fold change,[7]; [12],0.937 (inactive)
same,fold change,[7]; [13],1.32
same,cell count,[7]; [14],9070
same,cell count,[7]; [15],9680
same,z-score,[8]; [16],1.33 (inactive)
same,z-score,[8]; [17],0.907
same,z-score,[9],0.63 (inactive)
same,log fold change Tl+ flux,F380Y,-0.000729 (inactive)
same,log fold change Tl+ flux,F380Y/beta1,-0.0068 (inactive)
same,log fold change Tl+ flux,F380Y/beta2Delta,0.0285 (inactive)
same,log fold change Tl+ flux,F380Y/beta4,-0.0379 (inactive)
same,log fold change Tl+ flux,[10],0.0336 (inactive)
same,log fold change Tl+ flux,R275C,-0.0182 (inactive)
same,log fold change Tl+ flux,R275C/beta1,0.0487 (inactive)
same,log fold change Tl+ flux,R275C/beta2Delta,0.0404 (inactive)
same,log fold change Tl+ flux,R275C/beta4,-0.00392 (inactive)
same,log fold change Tl+ flux,R275C/Slo1WT/beta2,-0.00592 (inactive)
Cc1onc(-c2ccccc2)c1C(=O)NC1C(=O)N2C1SC(C)(C)C2C(=O)O (centres undefined),parasite load remaining,[1],62.5% (inactive)
same,viability,[1],137%
same,fluorescence ratio,[2],1.01 (inactive)
same,inhibition,[3],-1.36% (inactive)
same,inhibition,[4],2.57% (inactive)
same,fluorescence ratio,[5],1 (inactive)
same,mean signal,[6],250 (inactive)
same,fold change,[7]; [12],0.977 (inactive) and 0.865 (inactive)
same,fold change,[7]; [13],2.75 and 0.316
same,cell count,[7]; [14],10800 and 8670
same,cell count,[7]; [15],11000 and 10000
same,z-score,[8]; [16],1.06 (inactive)
same,z-score,[8]; [17],0.0389
same,z-score,[9],0.33 (inactive) and 0.12 (inactive)
same,log fold change Tl+ flux,F380Y,-0.000886 (inactive)
same,log fold change Tl+ flux,F380Y/beta1,-0.0194 (inactive)
same,log fold change Tl+ flux,F380Y/beta2Delta,-0.0125 (inactive)
same,log fold change Tl+ flux,F380Y/beta4,-0.0665 (inactive)
same,log fold change Tl+ flux,[10],0.0114 (inactive)
same,log fold change Tl+ flux,R275C,0.00519 (inactive)
same,log fold change Tl+ flux,R275C/beta1,0.0152 (inactive)
same,log fold change Tl+ flux,R275C/beta2Delta,0.00981 (inactive)
same,log fold change Tl+ flux,R275C/beta4,-0.0329 (inactive)
same,log fold change Tl+ flux,R275C/Slo1WT/beta2,-0.0606 (inactive)
Nc1ccc2cn[nH]c2c1,parasite load remaining,[1],61.3% (inactive)
same,viability,[1],64.9%
same,fluorescence ratio,[2],0.99 (inactive)
same,inhibition,[3],-1.09% (inactive)
same,inhibition,[4],-0.39% (inactive)
same,fluorescence ratio,[5],0.98 (inactive)
same,z-score,[11],-0.807 (inactive)
same,mean signal,[6],290 (inactive)
same,fold change,[7]; [12],0.924 (inactive)
same,fold change,[7]; [13],1.71
same,cell count,[7]; [14],8130
same,cell count,[7]; [15],8800
same,z-score,[9],0.52 (inactive)
same,log fold change Tl+ flux,F380Y,-0.0182 (inactive)
same,log fold change Tl+ flux,F380Y/beta1,-0.022 (inactive)
same,log fold change Tl+ flux,F380Y/beta2Delta,0.0231 (inactive)
same,log fold change Tl+ flux,F380Y/beta4,-0.00919 (inactive)
same,log fold change Tl+ flux,[10],0.0509 (inactive)
same,log fold change Tl+ flux,R275C,-0.0141 (inactive)
same,log fold change Tl+ flux,R275C/beta1,-0.000281 (inactive)
same,log fold change Tl+ flux,R275C/beta2Delta,0.0572 (inactive)
same,log fold change Tl+ flux,R275C/beta4,-0.0327 (inactive)
same,log fold change Tl+ flux,R275C/Slo1WT/beta2,0.0188 (inactive)
